Records with an inconclusive call do not appear. Entries that show only a call come without a potency. Some compounds were tested as several samples or in several runs, with calls that do not always agree. Activity calls are given as the source filed them. Calls follow the shape of the dose curve; as a rule, active = well fitted inhibition curve with a large enough effect; inconclusive = small, poorly fitted or top-dose-only effect; inactive = flat fitted curve, though single readings scatter.
What was measured:
[1] = biological target: Glutathione peroxidase 1 (Homo sapiens) (UniProt P07203); assay: Primary qHTS Assay for Inhibitors of Recombinant Selenoprotein Glutathione Peroxidase 1 (GPX1) (AID 1845191)
Sequence of Glutathione peroxidase 1 (Homo sapiens) (P07203 whole entry, looked up): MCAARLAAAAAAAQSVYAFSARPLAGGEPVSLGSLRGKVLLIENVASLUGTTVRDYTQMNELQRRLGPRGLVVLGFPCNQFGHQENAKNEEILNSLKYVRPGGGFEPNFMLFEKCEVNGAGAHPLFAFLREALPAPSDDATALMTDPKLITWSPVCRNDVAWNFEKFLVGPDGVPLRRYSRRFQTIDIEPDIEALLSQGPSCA
Summary of the method: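 GPX1 10 nM, GR 100 nM, GSH 1 mM, NADPH 0.5 mM, CHP 0.5 mM (final). 30-min cpd preincubation, RT. Ex340/Em450 read t=0, t=15 min.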

[2] = biological target: Phospholipid hydroperoxide glutathione peroxidase GPX4 (Homo sapiens) (UniProt P36969); assay: Primary qHTS Assay for Inhibitors of Recombinant Selenoprotein Glutathione Peroxidase 4 (GPX4) (AID 1845192)
Sequence of Phospholipid hydroperoxide glutathione peroxidase GPX4 (Homo sapiens) (P36969 whole entry, looked up): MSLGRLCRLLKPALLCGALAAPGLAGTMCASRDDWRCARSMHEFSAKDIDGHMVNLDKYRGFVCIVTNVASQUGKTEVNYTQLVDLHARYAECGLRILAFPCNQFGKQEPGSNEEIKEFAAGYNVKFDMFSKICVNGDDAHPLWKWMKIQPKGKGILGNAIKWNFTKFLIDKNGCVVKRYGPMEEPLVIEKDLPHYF
Summary of the method: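 qHTS, GR-coupled: GPX4 200 nM + cpd 30 min RT → GSH 1 mM, NADPH 0.5 mM, GR 100 nM → CHP 0.5 mM start; fluor 340/450 at t0 and t15 min; no-enzyme wells as control.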
Also: nearly all actives have a fitted effect of over 65% in size.
Potency is read from the fitted curve at half-maximal effect.

Row | SMILES | Potency [1] | Potency [2]
1 | CCOC(=O)[C@@H](N)CCC(=O)N[C@@H](CSCc1ccccc1)C(=O)N[C@@H](C(=O)OCC)c1ccccc1 | inactive | inactive
2 | CCOC(=O)N1c2ccc(C(F)(F)F)cc2[C@@H](N(Cc2cc(C(F)(F)F)cc(C(F)(F)F)c2)C(=O)OC)C[C@H]1CC | inactive | inactive
3 | COc1cccc(OC)c1-c1cc(C(=O)NC2(C(=O)O)C3CC4CC(C3)CC2C4)nn1-c1ccnc2cc(Cl)ccc12 (stereo not given) | inactive | inactive
4 | CN(C)c1ccccc1CN1CCCN(Cc2ccccc2N(C)C)C1c1ccncc1 | inactive | inactive
5 | Cc1ccc(C(=O)N(CCCN)[C@@H](c2nc3cc(Cl)ccc3c(=O)n2Cc2ccccc2)C(C)C)cc1 | inactive | inactive
6 | Cc1cccc(Nc2nc(N[C@@H]3CCCC[C@H]3N)ncc2C(N)=O)c1 | inactive | inactive
7 | CCCCOCCOc1nc(-c2ccc(C(=O)O)c(F)c2)sc1C | inactive | inactive
8 | CN1CCN(c2ncc(-c3cc(Cl)cc(Cl)c3Cl)c(N)n2)CC1 | inactive | inactive
9 | NCC1CCC(C(=O)O)CC1 (stereo not given) | inactive | inactive
10 | CC(C)[C@H](O)C(=O)N[C@@H](C)C(=O)N[C@@H]1C(=O)N(C)CCc2ccccc21 | inactive | inactive
11 | CCCCC[C@H](O)C=C[C@H]1[C@H](O)CC(=O)[C@H]1CC=CCCCC(=O)O | inactive | inactive
12 | COc1c(C)cnc(Cn2cnc3c(Cl)nc(N)nc32)c1C | inactive | inactive
13 | Cc1nc(C(=O)NCC(=O)O)c(O)c2ccc(Oc3ccccc3)cc12 | inactive | inactive
14 | Cc1ccc(C(=O)N(CCCN)[C@@H](c2oc3cc(Cl)ccc3c(=O)c2Cc2ccccc2)C(C)C)cc1 | inactive | inactive
15 | CC[C@]1(O)C[C@H]2CN(CCC3=c4ccccc4=N[C]3[C@@](C(=O)OC)(c3cc4c(cc3OC)N(C)[C@H]3[C@@](O)(C(N)=O)[C@H](O)[C@]5(CC)C=CCN6CC[C@]43[C@@H]65)C2)C1 | inactive | inactive
16 | N[C@@H](CC(=O)N1CCn2c(nnc2C(F)(F)F)C1)Cc1cc(F)c(F)cc1F | inactive | inactive
17 | CC(NCCc1ccc(O)cc1)C(O)c1ccc(O)cc1 (stereo not given) | inactive | inactive
18 | COc1cc(F)c(C(C)C)cc1-c1ccc(C(F)(F)F)cc1CN1C(=O)O[C@H](c2cc(C(F)(F)F)cc(C(F)(F)F)c2)[C@@H]1C | inactive | inactive

Row | SMILES | Potency [1] | Potency [2]
19 | Nc1ccn([C@@H]2O[C@H](CO)[C@@H](O)[C@H]2O)c(=O)n1 | inactive | inactive
20 | CC(=O)NCCC(=O)N[C@@H](CCC(N)=O)C(=O)N[C@@H](CO)C(=O)N[C@@H](CCC(N)=O)C(=O)N[C@@H](CCC(N)=O)C(=O)N[C@H](C(=O)N[C@@H](Cc1ccccc1)C(=O)N[C@]1(C)CCCCCCC=CCCC[C@@](C)(C(=O)N[C@@H](CCC(N)=O)C(=O)N[C@@H](CC(N)=O)C(N)=O)NC(=O)[C@H](CC(C)C)NC(=O)[C@H](CC(C)C)NC(=O)[C@@H](CCCNC(=N)N)NC(=O)[C@H](Cc2c[nH]c3ccccc23)NC(=O)[C@H](CC(C)C)NC(=O)[C@H](CC(N)=O)NC1=O)[C@H](C)O | inactive | inactive
21 | C#CCN(C)CC1=Cc2ccccc2Oc2ccccc21 | inactive | inactive
22 | O=C(NC[C@H](O)CO)c1ccncc1Nc1ccc(I)cc1F | inactive | inactive
23 | COc1ccc2c(c1)c(C1=C(c3c[nH]c4ccccc34)C(=O)NC1=O)cn2CCCN(C)C | inactive | inactive
24 | CC(C)(F)C[C@H](N[C@@H](c1ccc(-c2ccc(S(C)(=O)=O)cc2)cc1)C(F)(F)F)C(=O)NC1(C#N)CC1 | inactive | inactive
25 | COc1ccnc(CS(=O)c2nc3ccc(OC(F)F)cc3[nH]2)c1OC (stereo not given) | 9.04 µM (active) and inactive | 16.1 µM (active)
26 | CC1CNc2c(cccc2S(=O)(=O)N[C@@H](CCCN=C(N)N)C(=O)N2CC[C@@H](C)C[C@@H]2C(=O)O)C1 (stereo not given in full) | inactive | inactive
27 | CN1CC(=O)NC1=NC(=O)Nc1cccc(Cl)c1 | inactive | inactive
28 | Cc1cccc(-c2[nH]c(C(C)(C)C)nc2-c2ccc3c(c2)OCO3)n1 | inactive | inactive
29 | CC(C)Oc1cc(Nc2nc(N[C@@H](C)c3ccc(F)cn3)ncc2Cl)[nH]n1 | inactive | inactive
30 | COC1CCC(C(=O)c2ccc3nc4c(cc3c2)CCCO4)CC1 (stereo not given) | inactive | inactive
31 | Cc1ccc(NC(=O)c2ccc(CN3CCN(C)CC3)cc2)cc1Nc1nc(-c2cccnc2)cs1 | inactive | inactive
32 | O=C(NCCCCN1CCOCC1)c1cc2ccccc2o1 | inactive | inactive
33 | Clc1ccc(COC(Cn2ccnc2)c2ccc(Cl)cc2Cl)c(Cl)c1 (stereo not given) | inactive | inactive
34 | COc1ccc(CCN(C)CCCOc2ccc(S(=O)(=O)c3[nH]c4ccccc4c3C(C)C)cc2)cc1OC | inactive | inactive
35 | CC[C@H](C)C(=O)O[C@H]1C[C@H](O)C=C2C=C[C@H](C)[C@H](CC[C@@H](O)C[C@@H](O)CC(=O)O)[C@H]21 | inactive | inactive

— PubChem BioAssay (NCATS)
